# Inconclusive results are not listed. A structure can be active in one record and inactive in another. Calls of active or inactive are those of the source. Unless noted, calls follow the shape of the dose curve; as a rule, active = well fitted curve in the direction sought with a large enough effect; inconclusive = small, poorly fitted or top-dose-only effect, or another doubt; inactive = no such curve, though single readings can be large; an effect the other way counts as inactive or inconclusive.
# What was measured:
# [1] = qHTS profiling of the MIPE4 collection as inhibitors of Plasmodium falciparum (3D7) proliferation (AID 743344; call rule not given here;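 also: scaled between DMSO vehicle wells and 0.29 µM artemisinin as full inhibition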); details: P. falciparum 3D7 in erythrocytes, SYBR Green DNA fluorescence, 72 h; at 28.5 µM
# In short: (§1)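 Erythrocytes infected with P. falciparum (0.3% parasitemia, 2.5% hematocrit) incubated with compounds 72 h at 37 C, 5% CO2. Lysis with saponin/Triton buffer containing SYBR Green I, overnight at room temperature in the dark; DNA fluorescence (485/535 nm) normalised to 0.29 uM artemisinin and DMSO.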
# [2] = qHTS profiling of the MIPE4 collection as inhibitors of Plasmodium falciparum (DD2) proliferation (AID 743345; call rule not given here); details: P. falciparum Dd2 in erythrocytes, SYBR Green DNA, 72 h; at 28.5 µM
# In short: as §1
# [3] = qHTS profiling of the MIPE4 collection as inhibitors of Plasmodium falciparum (DD2) proliferation (Rep 2) (AID 743346; call rule not given here); details: P. falciparum Dd2 in erythrocytes, SYBR Green DNA, 72 h; at 28.5 µM
# In short: as §1
# [4] = qHTS profiling for inhibitors of Plasmodium falciparum (3D7) proliferation (AID 743322);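 also: infected erythrocytes exposed to compound for 72 h before lysis; 100% = DMSO vehicle wells and 0% = 0.29 µM artemisinin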; details: P. falciparum 3D7 proliferation; at 28.7 µM (top of the series)
# In short: as §1
# [5] = qHTS profiling for inhibitors of Plasmodium falciparum (DD2) proliferation (AID 743323; call rule not given here); details: lower = more inhibition; at 28.7 µM (top of the series)
# In short: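 SYBR Green fluorescence (ex 485, em 535 nm) of lysed cultures gives parasite DNA content; wells normalized to artemisinin (0.29 uM) and DMSO controls. Infected red cells: 0.3% parasitemia, 2.5% hematocrit, 72 h, 37 C.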
# [6] = qHTS profiling for inhibitors of Plasmodium falciparum (HB3) proliferation (AID 743324); details: Plasmodium falciparum HB3 blood-stage proliferation; at 28.7 µM (top of the series);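 also: 100% = DMSO vehicle wells and 0% = artemisinin-treated control wells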
# In short: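 P. falciparum HB3 grown in erythrocytes (0.3% parasitemia, 2.5% hematocrit final) with compound for 72 h at 37 C, 5% CO2. Parasite DNA detected by SYBR Green after saponin/triton lysis overnight; normalized to 0.29 uM artemisinin and DMSO.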
# [7] = target: Cytochrome P450 2C9 (Homo sapiens) (UniProt P11712); experiment: qHTS Assay for Inhibitors and Substrates of Cytochrome P450 2C9 (AID 883); also: nearly all actives have a fitted effect of over 60% in size; also: potency is read from the fitted curve at half-maximal effect; as to activity change, negative = inhibition: % is scaled to controls: 0 for no effect and ±100 for the full control effect
# Cytochrome P450 2C9 (Homo sapiens), sequence (P11712 whole entry, looked up): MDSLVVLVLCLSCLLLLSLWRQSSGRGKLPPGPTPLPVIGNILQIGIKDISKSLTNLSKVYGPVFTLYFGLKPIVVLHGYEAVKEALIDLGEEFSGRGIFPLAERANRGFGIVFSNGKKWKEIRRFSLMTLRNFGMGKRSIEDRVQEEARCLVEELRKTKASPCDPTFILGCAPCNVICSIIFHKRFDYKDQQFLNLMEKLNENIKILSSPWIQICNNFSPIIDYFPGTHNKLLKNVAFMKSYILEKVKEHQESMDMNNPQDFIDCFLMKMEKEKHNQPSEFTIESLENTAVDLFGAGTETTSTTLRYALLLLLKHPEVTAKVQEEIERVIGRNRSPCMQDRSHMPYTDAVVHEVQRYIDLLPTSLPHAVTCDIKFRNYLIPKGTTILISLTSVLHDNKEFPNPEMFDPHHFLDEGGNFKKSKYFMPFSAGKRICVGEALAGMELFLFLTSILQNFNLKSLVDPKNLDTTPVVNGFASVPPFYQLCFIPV
# In short: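 A luminogenic readout tracked human CYP2C9 (10nM) converting deoxyluciferin (100uM, at KM) in 25mM KPO4 during 60 min at 37C with regenerated NADPH. Values normalized to 57uM sulphaphenazole as complete inhibition.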
# [8] = target: Cytochrome P450 3A4 (Homo sapiens) (UniProt P08684); experiment: qHTS Assay for Inhibitors and Substrates of Cytochrome P450 3A4 (AID 884); also: nearly all actives have a fitted effect of over 50% in size; also: potency is read from the fitted curve at half-maximal effect; as to activity change, negative = inhibition: % is scaled to controls: 0 for no effect and ±100 for the full control effect
# Cytochrome P450 3A4 (Homo sapiens), sequence (P08684 whole entry, looked up): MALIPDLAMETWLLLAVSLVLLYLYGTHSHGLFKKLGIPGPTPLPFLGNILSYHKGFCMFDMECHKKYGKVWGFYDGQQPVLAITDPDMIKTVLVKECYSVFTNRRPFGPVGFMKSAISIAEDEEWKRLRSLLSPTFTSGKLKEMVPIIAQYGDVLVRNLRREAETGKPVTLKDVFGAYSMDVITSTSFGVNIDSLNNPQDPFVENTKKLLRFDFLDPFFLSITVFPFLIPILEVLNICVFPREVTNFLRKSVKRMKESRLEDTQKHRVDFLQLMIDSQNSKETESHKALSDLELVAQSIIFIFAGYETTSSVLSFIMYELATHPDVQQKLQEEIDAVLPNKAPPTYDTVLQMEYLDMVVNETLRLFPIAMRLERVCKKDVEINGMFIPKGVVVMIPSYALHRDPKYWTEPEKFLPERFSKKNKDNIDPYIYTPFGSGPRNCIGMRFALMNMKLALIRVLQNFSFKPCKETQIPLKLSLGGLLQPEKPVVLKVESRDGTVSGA
# In short: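 20 nM human CYP3A4 with 25 uM Luciferin-PPXE (at KM) in 200 mM KPO4, preincubated 10 min with compound; NADPH regeneration started a 60 min RT reaction. Luciferin detected by luminescence, normalized to 57 uM ketoconazole as full inhibition.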
# [9] = target: Cytochrome P450 3A4 (Homo sapiens) (UniProt P08684); experiment: qHTS Assay for Activators of Cytochrome P450 3A4 (AID 885); also: nearly all actives have a fitted effect of over 65% in size
# In short: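 20nM CYP3A4 + 25uM Luciferin-PPXE (=KM), 200mM KPO4; cpd 10 min RT; NADPH regen, 60 min RT; stop w/ detection buffer, 20 min; luminescence. Normalized to 57 uM ketoconazole.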
# [10] = target: Cytochrome P450 2D6 (Homo sapiens) (UniProt P10635); experiment: qHTS Assay for Inhibitors and Substrates of Cytochrome P450 2D6 (AID 891);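 also: luciferin methyl ether substrate demethylated by CYP2D6 with NADPH regeneration; % is scaled to controls: 0 for no effect and ±100 for the full control effect; nearly all actives have a fitted effect of over 60% in size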
# Cytochrome P450 2D6 (Homo sapiens), sequence (P10635 whole entry, looked up): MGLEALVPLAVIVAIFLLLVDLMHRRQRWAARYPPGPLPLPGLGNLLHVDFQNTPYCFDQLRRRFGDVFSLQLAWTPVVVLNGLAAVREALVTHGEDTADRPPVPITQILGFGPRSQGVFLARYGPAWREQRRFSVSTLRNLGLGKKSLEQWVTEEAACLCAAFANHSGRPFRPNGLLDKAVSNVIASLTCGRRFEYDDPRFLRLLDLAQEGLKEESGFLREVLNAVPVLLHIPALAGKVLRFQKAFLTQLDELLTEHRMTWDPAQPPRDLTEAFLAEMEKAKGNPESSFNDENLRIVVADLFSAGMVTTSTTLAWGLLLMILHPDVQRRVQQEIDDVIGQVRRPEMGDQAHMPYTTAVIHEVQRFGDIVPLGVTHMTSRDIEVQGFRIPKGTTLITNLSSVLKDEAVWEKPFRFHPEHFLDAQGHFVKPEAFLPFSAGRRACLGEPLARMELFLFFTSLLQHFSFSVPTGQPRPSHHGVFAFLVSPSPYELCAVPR
# In short: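 Human CYP2D6 (5 nM) with 30 uM Luciferin-ME EGE (at Km) in 100 mM KPO4, compound preincubated 10 min, then NADPH regeneration system for 60 min at room temperature. Luciferin read by luminescence; normalized to 1.43 uM quinidine.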
# [11] = target: Cytochrome P450 2C19 (Homo sapiens) (UniProt P33261); experiment: qHTS Assay for Inhibitors and Substrates of Cytochrome P450 2C19 (AID 899); also: nearly all actives have a fitted effect of over 60% in size; also: potency is read from the fitted curve at half-maximal effect
# Cytochrome P450 2C19 (Homo sapiens), sequence (P33261 whole entry, looked up): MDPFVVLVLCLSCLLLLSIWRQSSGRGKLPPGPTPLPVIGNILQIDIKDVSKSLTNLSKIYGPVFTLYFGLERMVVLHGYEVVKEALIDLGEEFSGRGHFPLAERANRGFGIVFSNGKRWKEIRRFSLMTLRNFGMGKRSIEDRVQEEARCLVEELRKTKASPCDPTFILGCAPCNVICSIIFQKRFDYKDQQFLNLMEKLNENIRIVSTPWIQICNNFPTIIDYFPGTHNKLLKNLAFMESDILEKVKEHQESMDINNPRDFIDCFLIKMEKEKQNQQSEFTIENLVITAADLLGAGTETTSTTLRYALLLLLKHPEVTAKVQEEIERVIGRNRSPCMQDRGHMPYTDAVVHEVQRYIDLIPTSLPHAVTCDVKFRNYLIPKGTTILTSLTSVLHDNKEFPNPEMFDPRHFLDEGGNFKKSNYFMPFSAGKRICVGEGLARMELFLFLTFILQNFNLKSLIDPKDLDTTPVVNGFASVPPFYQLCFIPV
# In short: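 NADPH-dependent conversion of Luciferin-H EGE (10uM, at KM) by 5nM enzyme in 50mM KPO4, 60 min at 37C following 10 min compound preincubation. Stopped with luciferin detection buffer; luminescence read after 20 min.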
compound,measurement,setting,value
COc1cc(C)c2c(Oc3cccc(C(F)(F)F)c3)c(OC)cc(NCCCC(C)N)c2n1 (centres undefined),"parasite growth, % of DMSO control",[1],3.66%
same,"parasite growth remaining, % of DMSO control (lower = more inhibition)",[2],6.22%
same,"parasite growth, % of control (lower = inhibition)",[3],16%
O=C1CCC(C2=C(O)c3ccccc3C(=O)C2=O)CC1,remaining parasite growth % (stronger effect = lower value),[4],7.05%
same,"activity, percent of control",[5],6.83%
same,"remaining proliferation (% of control), lower = more inhibition",[6],5.38%
O=C([C@H](Cc1ccc(O[S+](=O)([O-])c2cccnc2)cc1)N[S+](=O)([O-])c1cccnc1)N1CCN(c2ccccc2)CC1,remaining parasite growth % (stronger effect = lower value),[4],15.8%
same,"activity, percent of control",[5],16.7%
same,"remaining proliferation (% of control), lower = more inhibition",[6],3.22%
CCCC[C@@H]1C[C@@H](C(=O)NC([C@H](C)Cl)[C@H]2O[C@H](S)[C@H](O)[C@@H](O)[C@@H]2O)N(C)C1 (some centres undefined),remaining parasite growth % (stronger effect = lower value),[4],39%
same,"activity, percent of control",[5],33.1%
same,"remaining proliferation (% of control), lower = more inhibition",[6],31.5%
same,"parasite growth, % of DMSO control",[1],29.2%
same,"parasite growth remaining, % of DMSO control (lower = more inhibition)",[2],38%
same,"parasite growth, % of control (lower = inhibition)",[3],28%
C[C@H]1C[C@H]2C3CCC4=CC(=O)C=C[C@@]4(C)[C@@]3(Cl)[C@@H](O)CC2(C)[C@@]1(OC(=O)c1ccco1)C(=O)CCl (some centres undefined),"parasite growth, % of DMSO control",[1],5.13%
same,"parasite growth remaining, % of DMSO control (lower = more inhibition)",[2],6.79%
same,"parasite growth, % of control (lower = inhibition)",[3],16.7%
O=C([C@H](Cc1ccc(O[S+](=O)([O-])c2cccc3cccnc23)cc1)N[S+](=O)([O-])c1ccccn1)N1CCN(c2ccccc2)CC1,remaining parasite growth % (stronger effect = lower value),[4],-1.21%
same,"activity, percent of control",[5],2.43%
same,"remaining proliferation (% of control), lower = more inhibition",[6],-0.011%
O=C([C@H](Cc1ccc(OS(=O)(=O)c2ccccn2)cc1)NS(=O)(=O)c1ccccn1)N1CCN(c2ccccc2)CC1,remaining parasite growth % (stronger effect = lower value),[4],49.4%
same,"activity, percent of control",[5],24.7%
same,"remaining proliferation (% of control), lower = more inhibition",[6],18.6%
CCOc1ccc(F)cc1C1(O)C(N)=Nc2ccc(Cl)cc21 (centres undefined),remaining parasite growth % (stronger effect = lower value),[4],0.18%
same,"activity, percent of control",[5],0.185%
same,"remaining proliferation (% of control), lower = more inhibition",[6],1.54%
same,"parasite growth, % of DMSO control",[1],5.08%
same,"parasite growth remaining, % of DMSO control (lower = more inhibition)",[2],6.08%
same,"parasite growth, % of control (lower = inhibition)",[3],8.34%
CN(C)CCC=C1c2ccccc2COc2ccccc21,"parasite growth, % of DMSO control",[1],86.6%
same,"parasite growth remaining, % of DMSO control (lower = more inhibition)",[2],53.4%
same,"parasite growth, % of control (lower = inhibition)",[3],55.1%
CC(C)CO/N=C1/[C@H]2O[C@@H]2[C@@H](O)[C@H]2[C@H]1CCn1c(=O)n(-c3ccccc3)c(=O)n12,Potency,[7],inactive
COc1ccc(-c2ccc3c(n2)CCCN3C[C@H](O)CN2CCCc3nc(C)c(C)cc32)cc1,Potency,[7],3980 nM (active)
C=CCC(O)CC1C2C(CC(O)CC=C)C3C1C3C2OC(C)(C)C (centres undefined),Potency,[7],inactive
same,Potency,[8],1580 nM (active)
same,"activity change, positive = activation",[9],-98.2% [at 11.4 µM] (inactive)
same,Potency,[10],inactive
same,Potency,[11],794 nM (active)
CCCCC#CC1C=CC(OC(C)=O)C(COC(C)=O)O1 (centres undefined),Potency,[7],inactive
same,Potency,[8],2510 nM (active)
same,"activity change, positive = activation",[9],-63.9% [at 11.4 µM] (inactive)
same,Potency,[10],inactive
C[C@H]1CC[C@H]2C(=O)N[C@H](Cc3ccccc3)C(=O)N2[C@@H]1c1ccccc1,Potency,[7],inactive
same,Potency,[8],2510 nM (active)
same,"activity change, positive = activation",[9],-99.1% [at 11.4 µM] (inactive)
COC(=O)C1=C(C)N(Cc2ccccc2)C2=C(C(C)=O)C(c3ccccc3)[C@@](O)(C(=O)OC)C(=O)N2C1c1ccccc1 (some centres undefined),Potency,[7],inactive
same,Potency,[8],3980 nM (active)
same,"activity change, negative = inhibition",[8],-19% [at 11.4 µM] (inactive)
same,"activity change, positive = activation",[9],-79.4% [at 11.4 µM] (inactive)
same,Potency,[10],inactive
same,Potency,[11],inactive
CO/N=C\c1ccc(C(=O)N2[C@H](c3ccc(C)cc3)[C@@H](C)CC[C@H]2C(=O)OC)cc1,Potency,[7],2510 nM (active)
same,Potency,[8],3160 nM (active)
same,"activity change, positive = activation",[9],-64.1% [at 11.4 µM] (inactive)
CCOC(=O)N/N=C1/C[C@@H](O)[C@@H](O)[C@@H]2[C@@H]3C(=O)N(c4cccc(Oc5ccccc5)c4)C(=O)[C@H]3CC[C@@H]12,Potency,[7],inactive
COC(=O)NC(/C(C(=O)OC)=C(\C)NCc1ccccc1)c1cccc(C)c1 (centres undefined),Potency,[7],inactive
same,"activity change, negative = inhibition",[8],-22.4% [at 11.4 µM] (inactive)
CC1CCC2C(=O)N3C(CCC(C)[C@@H]3c3cccc(N4CCOCC4)c3)C(=O)N2C1c1cccc(Br)c1 (some centres undefined),Potency,[7],2510 nM (active)
same,Potency,[8],25.1 nM (active)
same,"activity change, positive = activation",[9],-62% [at 11.4 µM] (inactive)
same,Potency,[10],inactive
CCCNC(=O)OC[C@@H]1O[C@H](CCO/N=C(\C)CCN2CCc3nc(-c4ccccc4)c(-c4ccccc4)cc3C2)C=C[C@@H]1Oc1ccc(OC)cc1,Potency,[7],2000 nM (active)
same,Potency,[8],3160 nM (active)
same,"activity change, positive = activation",[9],-74.2% [at 11.4 µM] (inactive)
COc1cccc([C@@H]2Oc3ccc(OC)cc3/C(=N/O[C@@H](C)CN3CCCCc4nc(C)c(C)cc43)[C@@H]2O)c1,Potency,[7],1580 nM (active)
same,Potency,[8],3980 nM (active)
same,"activity change, positive = activation",[9],-96.4% [at 11.4 µM] (inactive)
